Results on 40 compounds are retold here after PubChem BioAssay.

Values without a mark were called inactive. How the calls were made is not given here.

Sequence of Pantothenate synthetase (Mycobacterium tuberculosis (strain ATCC 25618 / H37Rv)) (P9WIL5 whole entry, looked up): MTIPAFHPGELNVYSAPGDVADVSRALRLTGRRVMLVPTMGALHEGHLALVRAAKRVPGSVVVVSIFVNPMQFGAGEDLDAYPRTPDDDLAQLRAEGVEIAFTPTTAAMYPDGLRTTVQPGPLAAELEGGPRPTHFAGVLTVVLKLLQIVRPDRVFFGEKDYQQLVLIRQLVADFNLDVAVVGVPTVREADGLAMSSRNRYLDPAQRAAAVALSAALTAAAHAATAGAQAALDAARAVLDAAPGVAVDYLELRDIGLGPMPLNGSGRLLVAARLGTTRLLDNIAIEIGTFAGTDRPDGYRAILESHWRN

The experiment has as its target Pantothenate synthetase (Mycobacterium tuberculosis (strain ATCC 25618 / H37Rv)) (UniProt P9WIL5). Put plainly: Recombinant Mtb pantothenate synthetase (PanC) inhibitors, coupled enzyme, confirmatory (AID 375).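 Further: 0% = full reaction with vehicle and 100% = no enzyme background.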 To be noted: coupled enzyme assay; at 10 µM, active compounds read high.
As to `O=C(CCCn1c(=O)c2sccc2n(Cc2cc(=O)n3ccccc3n2)c1=O)NCc1ccco1`, the inhibition is 0%.

For the compound `CC(C)NC(=O)Nc1cccs1`, the inhibition is 9%.

In the case of `COc1ccc(C2C(C(=O)N3CCC(C)CC3)c3ccccc3C(=O)N2C)cc1` (stereo not given), the inhibition was 0%.

Regarding `COc1ccc(CCNC(=O)CSc2nnnn2-c2ccccc2OC)cc1OC`, the inhibition is 5%.

Turning to `O=C(CSCc1ccc(F)cc1)NC1CCCC1`, the inhibition was 0%.

As to `O=C(C1CCC(CNS(=O)(=O)c2cccc3cccnc23)CC1)N1CCCC1` (stereo not given), the inhibition is 0%.

Regarding `O=C(NC1CCCCC1)n1c(=O)oc2ccc(Cl)cc21`, the inhibition was 5%.

For `O=C(Nc1ccccc1)c1cccc(N2CCCC2=O)c1`, the inhibition is 6%.

Consider `Cc1ccc(S(=O)(=O)NC(C(=O)OCC(=O)NC2CCS(=O)(=O)C2)C(C)C)cc1` (stereo not given), for which the inhibition is 0%.

Regarding `O=S(=O)(CCOc1ccccc1)c1nc2ccccc2[nH]1`, the inhibition was 0%.

On to `COCC(=O)N(Cc1cc2cc(OC)ccc2[nH]c1=O)c1ccccc1`, for which the inhibition is 0%.

For `COC(=O)Nc1nc2c(C)cccc2s1`, the inhibition is 0%.

In the case of `FC(F)(F)COc1nc(N2CCCCC2)nc(N2CCNCC2)n1`, the inhibition is 4%.

Consider `C=CCc1c(C)nc(SC)nc1Nc1ccc(C(=O)O)cc1`, for which the inhibition was 6%.

For `COc1ccc(S(=O)(=O)n2nc(OC(=O)c3ccc(C)cc3)cc2N)cc1`, the inhibition is 5%.

As for `COc1cc(C(=O)OC(C)CN2CCCC2)cc(OC)c1OC` (stereo not given), the inhibition was 4%.

On to `CCSC1(SCC)N=C(N)C2(C#N)C(c3ccccc3)NC(C)=C(C)C12C#N` (stereo not given), for which the inhibition was 0%.

Regarding `Cc1cc(N=Cc2cc(Br)ccc2O)no1`, the inhibition was 6%.

Take `COc1cc(Cn2c(-c3nonc3N)nc3ccccc32)ccc1C`: the inhibition is 0%.

As for `O=c1sc(Nc2ccccc2)nc2ccsc12`, the inhibition is 0%.

For the compound `COc1ccc2c(c1)C1(Nc3ccccc3-c3nc4ccccc4n31)C(=O)N2` (stereo not given), the inhibition is 0%.

Consider `CC(=O)[C@H]1CC[C@H]2[C@@H]3CCC4=CC(=O)CC[C@]4(C)[C@H]3[C@H](O)C[C@]12C`, for which the inhibition was 0%.

With `COCCNC(=O)C1CCCN(c2ncccn2)C1` (stereo not given), the inhibition is 0%.

For the compound `COc1cccc(/C=N/n2cnnc2)c1OCc1ccccc1`, the inhibition is 0%.

Consider `CCc1ccccc1OCCCCCNCCO`, for which the inhibition is 3%.

Turning to `CC(OC(=O)c1cccc(NS(C)(=O)=O)c1)C(=O)Nc1ccc(N2CCOCC2)cc1` (stereo not given), the inhibition is 0%.

In the case of `CCOC(=O)c1cc(CC)sc1NC(=O)COC`, the inhibition is 7%.

For `O=C(c1ccco1)N1CCN(CC2CC3C=CC2C3)CC1` (stereo not given), the inhibition was 7%.

In the case of `O=C(NCCN1CCOCC1)c1ccc2c(c1)N(Cc1ccccc1F)C(=O)CS2`, the inhibition was 0%.

In the case of `Cc1ccc(NC(=O)C2CCCNC2=O)nc1` (stereo not given), the inhibition is 0%.

`N#CC1=C(N)N(c2ccccc2)C2=C(C(=O)CCC2)C1c1cccs1` (stereo not given): the inhibition was 0%.

Turning to `O=S1(=O)Nc2c(ccc3cccnc23)-c2ccccc21`, the inhibition was 0%.

Turning to `CCCN1Cc2cccc(C(=O)NCc3cccs3)c2C1=O`, the inhibition is 0%.

In the case of `CCOC(=O)C1CCCn2c1nc1sc3c(c1c2=O)CCCC3` (stereo not given), the inhibition was 0%.

Turning to `CCOC(=O)CCC(=O)c1c(C)oc2ccc(OC)cc12`, the inhibition is 4%.

In the case of `CCOC(=O)Cn1nnc(-c2ccc(SC)cc2)n1`, the inhibition is 0%.

Take `O=[n+]1c2c(n([O-])c3c1CCCC3)CCCC2`: the inhibition was 0%.

In the case of `Cc1ccccc1-n1c(Cn2c(=O)sc3ccccc32)nnc1SCC(=O)N1CCCC1`, the inhibition is 8%.

As to `Cc1nnc(NC2CCCCC2)[nH]c1=O`, the inhibition was 3%.

In the case of `Cc1cccc(C2CC(c3ccc(Br)cc3)Nc3nc(N)nn32)c1` (stereo not given), the inhibition is 0%.
